The target in assay [1] is Cell division control protein 42 homolog (Homo sapiens) (UniProt P60953). Briefly: inhibition of fluorescent GTP binding to constitutively active Cdc42 – biochemical, multiplex bead flow cytometry, Bodipy-FL-GTP, dose response (AID 1333;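 active = fitted half-maximal concentration within the tested dose range, moderate curve steepness, a statistically real signal drop, and little compound fluorescence or tag-binding interference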). For orientation: Flow cytometry measures light scatter and fluorescence of single cells or particles in a stream.
Assay [2] shares this target. Briefly: inhibition of fluorescent GTP binding to wildtype Cdc42 – biochemical, multiplex bead flow cytometry, Bodipy-FL-GTP, dose response (AID 1334;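 active = fitted half-maximal concentration within the tested range, moderate curve steepness, significant signal drop, and little compound fluorescence or bead-linkage interference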). The following applies: bead-based flow cytometry, Bodipy-FL-GTP binding to GST-Cdc42; at 100 µM (top of the series) unless noted.
The target of assay [3] is GTPase HRas (Homo sapiens) (UniProt P01112). Description: Ras wt fluorescent GTP loading blockade – biochemical, wildtype, multiplex bead flow cytometry, dose response (AID 1335;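 active = fitted half-maximal concentration within 10 nM to 100 µM, steepness 0.5 to 2, significant signal drop, low assay interference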). Particulars: bead-based flow cytometry, Bodipy-GTP binding to GST-Ras; at 100 µM (top of the series) unless noted.
In assay [4] the test system is Ras-related protein Rab-7a (dog), GTP binding. Briefly: blockers of fluorescent GTP binding to Rab7 – biochemical, wildtype, multiplex bead flow cytometry, dose response (AID 1336; call rule not given here).
For assay [5], the target named is Ras-related C3 botulinum toxin substrate 1 (Homo sapiens) (UniProt P63000). Briefly: inhibition of wildtype Rac1 nucleotide loading – biochemical, multiplex bead flow cytometry, dose response (AID 1340). Particulars: GST-Rac1 beads, Bodipy-FL-GTP binding; at 100 µM (top of the series) unless noted.
Assay [6] deals with GTPase HRas (Homo sapiens) (UniProt P01112). Description: blockade of GTP loading onto mutant Ras – biochemical, activated mutant, multiplex bead flow cytometry, dose response (AID 1341;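 active = dose-response curve with midpoint inside the tested range, moderate steepness, significant amplitude and little compound fluorescence or bead-attachment interference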;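 note: GST-tagged constitutively activated Ras mutant immobilized on beads and multiplexed with other GTPases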).

For part of these data: Entries with a potency or affinity are not part of this list. Active and inactive are the calls of the source.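 Rule for the calls, unless noted: active = dose curve with midpoint inside tested range, moderate steepness, plateau gap beyond fit error, low compound glow and bead-link interference; inactive = the rest.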

Cell division control protein 42 homolog (Homo sapiens), sequence (P60953 whole entry, looked up): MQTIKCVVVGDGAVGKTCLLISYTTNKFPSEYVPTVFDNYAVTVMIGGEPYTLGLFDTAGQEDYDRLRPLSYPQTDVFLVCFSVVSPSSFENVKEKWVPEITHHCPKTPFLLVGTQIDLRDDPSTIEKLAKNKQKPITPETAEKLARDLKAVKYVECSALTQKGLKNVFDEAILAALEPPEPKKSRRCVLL
GTPase HRas (Homo sapiens), sequence (P01112 whole entry, looked up): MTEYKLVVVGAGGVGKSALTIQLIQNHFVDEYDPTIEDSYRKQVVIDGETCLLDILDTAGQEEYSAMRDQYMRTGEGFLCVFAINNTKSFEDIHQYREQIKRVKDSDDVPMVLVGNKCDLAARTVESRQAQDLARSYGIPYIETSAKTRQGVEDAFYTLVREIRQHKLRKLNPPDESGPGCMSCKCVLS

As to `CC(C)(C)C(=O)OCC1OC(n2cnc(C(N)=O)n2)C(O)C1O` (stereo not given), the outcome in assay [1], in assay [4] and in assay [6] was inactive. The fluorescence, percent of control (lower = inhibition) in assay [2] stood at 35.8%. The compound further returned a GTP binding, percent of control in assay [3] of 81.6%. Also, in assay [5], the GTP binding signal, raw median fluorescence (lower = inhibition) (MCF (arbitrary fluorescence units)) worked out at 266.
In the case of `NC(=S)Nc1cccc2cc3ccccc3cc12`, the outcome in assay [1], in assay [4] and in assay [6] was inactive. Moreover, the fluorescence, percent of control (lower = inhibition) in assay [2] turned out to be 75.3%. Besides, the GTP binding, percent of control in assay [3] turned out to be 120%. The GTP binding signal, raw median fluorescence (lower = inhibition) (MCF (arbitrary fluorescence units)) in assay [5] was 137.
In the case of `CCCCN1C(=O)/C(=C/C=C2\N(C)c3ccccc3C2(C)C)SC1=S`, the result in assay [1], in assay [4] and in assay [6] was inactive. Further, the fluorescence, percent of control (lower = inhibition) in assay [2] was 128%. This compound registered a GTP binding, percent of control in assay [3] of 134%. The compound further yielded a GTP binding signal, raw median fluorescence (lower = inhibition) (MCF (arbitrary fluorescence units)) in assay [5] of 235.
For the compound `O=[N+]([O-])c1cc2oc3c(c2c(C=NCc2ccccc2)c1O)CCCC3`, the outcome in assay [1], in assay [4] and in assay [6] was inactive. Also, the fluorescence, percent of control (lower = inhibition) in assay [2] was found to be 44.5%. This compound showed a GTP binding, percent of control in assay [3] of 58.7%. In assay [5], this compound yielded a GTP binding signal, raw median fluorescence (lower = inhibition) (MCF (arbitrary fluorescence units)) of 179.
`CSc1ccc(/C=N/NC(=O)c2cc(O)cc(O)c2)cc1`: the result in assay [1], in assay [4] and in assay [6] was inactive. Besides, the fluorescence, percent of control (lower = inhibition) in assay [2] was determined as 33.1%. The compound also registered a GTP binding, percent of control in assay [3] of 58.6%. The compound also gave a GTP binding signal, raw median fluorescence (lower = inhibition) (MCF (arbitrary fluorescence units)) in assay [5] of 160.
For the compound `NC(=O)c1cc2nc(-c3ccco3)cc(C(F)(F)F)n2n1`, the result in assay [1], in assay [4] and in assay [6] was inactive. Further, the fluorescence, percent of control (lower = inhibition) in assay [2] was found to be 29.6%. In assay [3], this compound showed a GTP binding, percent of control of 40.3%. Further, the GTP binding signal, raw median fluorescence (lower = inhibition) (MCF (arbitrary fluorescence units)) in assay [5] is 91.8.
Consider `CC(C)(C)c1ccc(OCCn2cc(C(=O)O)c3ccccc32)cc1`, for which the result in assay [1], in assay [4] and in assay [6] was inactive. Moreover, in assay [2], the fluorescence, percent of control (lower = inhibition) came out at 57.9%. Also, in assay [3], the GTP binding, percent of control worked out at 82.9%. The compound also yielded a GTP binding signal, raw median fluorescence (lower = inhibition) (MCF (arbitrary fluorescence units)) in assay [5] of 30.4.
Take `COc1ccc2[nH]c3nc(SCC(=O)Nc4ccc5c(c4)OCO5)nnc3c2c1`: the call in assay [1], in assay [4] and in assay [6] was inactive. Further, the fluorescence, percent of control (lower = inhibition) in assay [2] amounted to 70.4%. The compound further displayed a GTP binding, percent of control in assay [3] of 150%. In assay [5], this compound gave a GTP binding signal, raw median fluorescence (lower = inhibition) (MCF (arbitrary fluorescence units)) of 164.
Consider `Cc1cccc(OCC(=O)N/N=C/c2ccc3c(c2)OCO3)c1`, for which the outcome in assay [1], in assay [4] and in assay [6] was inactive. In addition, the fluorescence, percent of control (lower = inhibition) in assay [2] amounted to 34.8%. For the same compound, the GTP binding, percent of control in assay [3] came out at 89.5%. Moreover, in assay [5], the GTP binding signal, raw median fluorescence (lower = inhibition) (MCF (arbitrary fluorescence units)) is 256.
In the case of `Cc1ccc(-c2nnc3c4ccccc4c(C)nn23)cc1S(=O)(=O)N1CCN(CCO)CC1`, the result in assay [1], in assay [4] and in assay [6] was inactive. Further, the fluorescence, percent of control (lower = inhibition) in assay [2] turned out to be 38.3%. Besides, the GTP binding, percent of control in assay [3] stood at 86.6%. In assay [5], this compound had a GTP binding signal, raw median fluorescence (lower = inhibition) (MCF (arbitrary fluorescence units)) of 238.
Consider `COc1ccc(S(=O)(=O)N2CCCCC2)cc1NC(=O)c1ccc([N+](=O)[O-])o1`, for which the outcome in assay [1], in assay [4] and in assay [6] was inactive. The fluorescence, percent of control (lower = inhibition) in assay [2] stood at 32.3%. This compound also registered a GTP binding, percent of control in assay [3] of 73.3%. This compound returned a GTP binding signal, raw median fluorescence (lower = inhibition) (MCF (arbitrary fluorescence units)) in assay [5] of 172.
As to `Cc1nc2nc(SCC(=O)O)nn2c(C)c1Cc1c(F)cccc1Cl`, the outcome in assay [1], in assay [4] and in assay [6] was inactive. Further, in assay [2], the fluorescence, percent of control (lower = inhibition) was 28.4%. In assay [3], this compound displayed a GTP binding, percent of control of 75.3%. For the same compound, in assay [5], the GTP binding signal, raw median fluorescence (lower = inhibition) (MCF (arbitrary fluorescence units)) was 221.
Take `COc1ccc(CNC(=O)C2CC(=O)N(c3ccc(OCC(=O)N4C(C)CCCC4C)cc3)C2)cc1` (stereo not given): the outcome in assay [1], in assay [4] and in assay [6] was inactive. In assay [2], the fluorescence, percent of control (lower = inhibition) amounted to 106%. In assay [3], this compound came in with a GTP binding, percent of control of 177%. The GTP binding signal, raw median fluorescence (lower = inhibition) (MCF (arbitrary fluorescence units)) in assay [5] was 183.
Consider `O=C(O)c1cc([N+](=O)[O-])ccc1NCc1ccccc1Cl`, for which the outcome in assay [1], in assay [4] and in assay [6] was inactive. In addition, in assay [2], the fluorescence, percent of control (lower = inhibition) came to 96.9%. In addition, the GTP binding, percent of control in assay [3] was found to be 112%. Moreover, the GTP binding signal, raw median fluorescence (lower = inhibition) (MCF (arbitrary fluorescence units)) in assay [5] was found to be 84.1.
In the case of `CCCOc1ccc(OCCSc2nc3ccccc3n2CC(=O)O)cc1`, the result in assay [1], in assay [4] and in assay [6] was inactive. Moreover, in assay [2], the fluorescence, percent of control (lower = inhibition) was 60.2%. The GTP binding, percent of control in assay [3] was 87.7%. Moreover, in assay [5], the GTP binding signal, raw median fluorescence (lower = inhibition) (MCF (arbitrary fluorescence units)) stood at 35.1.

Values taken from PubChem BioAssay.
